Reference: PMC5540273 (PLoS ONE, 2017)

Assays:
Settings in all cases: concentration: 1 μM, replicates: in singlicate; n = 1
[1] = test system: T1, GRK3
T1 construct: gene ADRBK2

[2] = test system: GRK4
[3] = test system: GRK7
[4] = test system: GSK3A
[5] = test system: GSK3B
[6] = test system: T2, HASPIN
T2 construct: gene GSG2

[7] = test system: HCK
[8] = test system: HIPK1
[9] = test system: HIPK2
[10] = test system: HIPK3
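Note: KINOMEscan kinase panel screen.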

SMILES | %Inh [1] | %Inh [2] | %Inh [3] | %Inh [4] | %Inh [5] | %Inh [6] | %Inh [7] | %Inh [8] | %Inh [9] | %Inh [10]
COC(=O)C(NC(=O)NC1CCN(c2ccnc(Nc3ccc(F)cc3)n2)C1)c1ccccc1 (centres unmarked) [GSK1379712] | 18% | 0% | 0% | 16% | 4% | 0% | 0% | 12% | 0% | 48%
Cc1ccccc1Cn1ccn2c(=O)cc(N3CCOCC3)nc12 [GSK2269905] | 26% | 0% | 0% | 2% | 15% | 0% | 0% | 0% | 0% | 9%
COC(=O)C(Cc1ccccc1)NC(=O)NC1CCN(c2ccnc(Nc3ccc(F)cc3)n2)C1 (centres unmarked) [GSK1379714] | 58% | 1% | 0% | 13% | 6% | 24% | 4% | 0% | 0% | 0%
COc1ccc(Nc2nccc(N3CCC(NC(=O)C(C)c4ccc(Cl)cc4)CC3)n2)cc1 (centres unmarked) [GSK1379812] | 8% | 0% | 0% | 16% | 8% | 0% | 0% | 0% | 0% | 15%
CC(=O)c1c(C)c2cnc(Nc3ccc(N4CCNCC4)cn3)nc2n(C2CCCC2)c1=O | 9% | 7% | 8% | 0% | 0% | 0% | 0% | 20% | 0% | 0%
